Values joined by “and” are separate entries in the source; they are usually repeats but may differ in a detail not shown here. Equal values may be shown once. The source holds several records for some structures; these can differ, active in one and inactive in another. Active and inactive are the calls of the source. The calls were made as follows: active = hit-call score of the fitted dose curve at least 0.9, where 1 is the maximum; inactive = score below 0.9.
System: not listed separately
Assay: ATG_Oct_MLP_CIS: Attagene CIS-FACTORIAL HepG2 Assay for human Octamer-Binding Transcription Factor (Oct) (AID 2282993)
Details: HepG2 Attagene cis-factorial Oct reporter, mRNA; actives raise or lower the signal
Outline: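 Read-out: reporter mRNA via RT-PCR plus capillary electrophoresis of 6-FAM-labelled fragments. Transiently transfected HepG2, 24 h exposure, endogenous TF activity on cis elements. Gain or loss of signal fitted relative to DMSO.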

Row | SMILES | outcome | AC50
1 | Cc1cccc2c1ccc1ccccc12 | inactive | –
2 | CCCCCCCCCCCCCCCCCC[N+](C)(C)Cc1ccccc1 | – | 3.19 µM (active)
3 | O=C(OC(=O)C(F)(F)C(F)(F)F)C(F)(F)C(F)(F)F | inactive | –
4 | Cc1ccc2ccc3ccc(C)cc3c2c1 | inactive | –
5 | CCCCCCC(C)(C)C(=O)O | inactive | –
6 | COc1cc(OC)nc(NC(=O)NS(=O)(=O)Nc2ccccc2C(=O)N(C)C)n1 | inactive | –
7 | CCCCCCCCCCCC[N+](C)(C)CCCCCCCCCCCC | – | 5.23 µM (active)
8 | O=S(=O)(c1ccc(OCc2ccccc2)cc1)c1ccccc1O | – | 31.9 µM (active)
9 | CC1COCc2cc3c(cc21)C(C)(C)C(C)C3(C)C (stereo unspecified) | inactive | –
10 | CCOC(C)=O | inactive | –
11 | O=C(NO)c1ccccc1 | inactive | –
12 | O=C(F)C(F)(F)C(F)(F)C(F)(F)C(F)F | inactive | –
13 | O=c1cc(-c2ccccc2)oc2ccc3ccccc3c12 | inactive | –
14 | Cc1ccccc1C(OCCN(C)C)c1ccccc1 (stereo unspecified) | inactive | 119 µM (active)
15 | O=C(O)C(F)(F)OC(F)(F)C(F)(F)OC(F)(F)C(F)(F)OC(F)(F)C(F)(F)C(F)(F)C(F)(F)F | – | 34 µM (active) and 29.7 µM (active)
16 | COC(=O)C(F)(F)C(F)(F)C(F)(F)C(F)(F)C(F)(F)F | inactive | –
17 | CC1=NN(c2ccccc2)C(=O)C1 | inactive | –
18 | O=C(O)CCC(F)(F)C(F)(F)C(F)(F)C(F)(F)C(F)(F)F | inactive | –

Row | SMILES | outcome | AC50
19 | Oc1cc2ccccc2cc1O | inactive | –
20 | C=C(c1ccc(C(=O)O)cc1)c1cc2c(cc1C)C(C)(C)CCC2(C)C | inactive | 11.1 µM (active)
21 | O=C1c2ccccc2C(=O)c2c(O)c(O)cc(O)c21 | inactive | –
22 | CCOC=C(C(=O)OCC)C(=O)OCC | inactive | –
23 | OCC1CCC(CO)CC1 (stereo unspecified) | inactive | –
24 | FC(F)(F)C1(F)C(F)(F)C(F)(F)C(F)(F)C(F)(C(F)(F)F)C1(F)F (stereo unspecified) | inactive | –
25 | CCc1cccc(CC)c1N(COC)C(=O)CS(=O)(=O)O | inactive | –
26 | c1cc2cccc3c4cccc5cccc(c(c1)c23)c54 | inactive | –
27 | c1cnc2c(c1)ccc1cccnc12 | inactive | 155 µM (active)
28 | O=C(c1cc(O)c(O)c(O)c1)c1ccc(O)c(O)c1O | inactive | –
29 | FC(F)(F)N1C(F)(F)C(F)(F)OC(F)(F)C1(F)F | inactive | –
30 | CCCCCCOC(=O)c1ccc(O)cc1 | – | 57 µM (active)
31 | NNc1nc(-c2ccc([N+](=O)[O-])cc2)cs1 | inactive | –
32 | CCC(C)c1ccccc1O (stereo unspecified) | inactive | –
33 | C[N+](C)(CCCNS(=O)(=O)CCC(F)(F)C(F)(F)C(F)(F)C(F)(F)C(F)(F)C(F)(F)F)CC(=O)[O-] | inactive | –
34 | O=P(O)(O)CCC(F)(F)C(F)(F)C(F)(F)C(F)(F)C(F)(F)C(F)(F)C(F)(F)C(F)(F)F | inactive | –
35 | O=C(NCc1ncc(C(F)(F)F)cc1Cl)c1c(Cl)cccc1Cl | inactive | –
36 | CCCCN(C)C | inactive | –

Biological target: Cellular tumor antigen p53 (Homo sapiens) (UniProt P04637)
Assay: ATG_p53_CIS: Attagene CIS-FACTORIAL HepG2 Assay for human p53 Transcription Factor (AID 2282994)
Details: HepG2 p53 cis-element reporter, Attagene mRNA; actives raise or lower the signal
Outline: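 HepG2 cells transiently transfected with multiplexed cis-regulated reporter transcription units read endogenous TF activity. After 24 h compound exposure, reporter mRNA was quantified by RT-PCR, fluorescent labelling, HpaI digestion and capillary electrophoresis; bidirectional fits versus DMSO baseline.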

Sequence of Cellular tumor antigen p53 (Homo sapiens) (P04637 whole entry, looked up): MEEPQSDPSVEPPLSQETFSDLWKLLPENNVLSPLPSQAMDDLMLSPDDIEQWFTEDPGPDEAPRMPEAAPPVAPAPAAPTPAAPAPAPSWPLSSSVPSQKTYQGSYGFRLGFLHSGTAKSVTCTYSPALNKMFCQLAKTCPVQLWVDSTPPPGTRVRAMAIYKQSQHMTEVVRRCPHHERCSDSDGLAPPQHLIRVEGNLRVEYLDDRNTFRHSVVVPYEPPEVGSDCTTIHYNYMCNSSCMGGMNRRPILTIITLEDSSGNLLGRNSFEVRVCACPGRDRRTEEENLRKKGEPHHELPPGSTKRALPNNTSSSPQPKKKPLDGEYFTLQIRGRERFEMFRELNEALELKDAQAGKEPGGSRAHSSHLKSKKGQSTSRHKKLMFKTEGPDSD

Row | SMILES | outcome | AC50
37 | Cc1cccc2c1ccc1ccccc12 | inactive | –
38 | CCCCCCCCCCCCCCCCCC[N+](C)(C)Cc1ccccc1 | inactive | –
39 | O=C(OC(=O)C(F)(F)C(F)(F)F)C(F)(F)C(F)(F)F | inactive | –
40 | Cc1ccc2ccc3ccc(C)cc3c2c1 | inactive | –
41 | CCCCCCC(C)(C)C(=O)O | inactive | –
42 | COc1cc(OC)nc(NC(=O)NS(=O)(=O)Nc2ccccc2C(=O)N(C)C)n1 | inactive | –
43 | CCCCCCCCCCCC[N+](C)(C)CCCCCCCCCCCC | – | 10.4 µM (active)
44 | O=S(=O)(c1ccc(OCc2ccccc2)cc1)c1ccccc1O | – | 33.4 µM (active)
45 | CC1COCc2cc3c(cc21)C(C)(C)C(C)C3(C)C (stereo unspecified) | inactive | –
46 | CCOC(C)=O | inactive | –
47 | O=C(NO)c1ccccc1 | – | 35.3 µM (active) [middle of 4 runs]
48 | O=C(F)C(F)(F)C(F)(F)C(F)(F)C(F)F | inactive | –
49 | O=c1cc(-c2ccccc2)oc2ccc3ccccc3c12 | inactive | –
50 | Cc1ccccc1C(OCCN(C)C)c1ccccc1 (stereo unspecified) | – | 52.6 µM (active) and 88.3 µM (active)
51 | O=C(O)C(F)(F)OC(F)(F)C(F)(F)OC(F)(F)C(F)(F)OC(F)(F)C(F)(F)C(F)(F)C(F)(F)F | inactive | 27.4 µM (active)
52 | COC(=O)C(F)(F)C(F)(F)C(F)(F)C(F)(F)C(F)(F)F | inactive | –
53 | CC1=NN(c2ccccc2)C(=O)C1 | inactive | –
54 | O=C(O)CCC(F)(F)C(F)(F)C(F)(F)C(F)(F)C(F)(F)F | inactive | –

Row | SMILES | outcome | AC50
55 | Oc1cc2ccccc2cc1O | inactive | –
56 | NC(=NCCCCCCN=C(N)/N=C(\N)Nc1ccc(Cl)cc1)/N=C(\N)Nc1ccc(Cl)cc1 | inactive | 8.29 µM (active) and 8.25 µM (active)
57 | O=C1c2ccccc2C(=O)c2c(O)c(O)cc(O)c21 | inactive | –
58 | CCOC=C(C(=O)OCC)C(=O)OCC | inactive | –
59 | OCC1CCC(CO)CC1 (stereo unspecified) | inactive | –
60 | FC(F)(F)C1(F)C(F)(F)C(F)(F)C(F)(F)C(F)(C(F)(F)F)C1(F)F (stereo unspecified) | inactive | –
61 | CCc1cccc(CC)c1N(COC)C(=O)CS(=O)(=O)O | inactive | –
62 | c1cc2cccc3c4cccc5cccc(c(c1)c23)c54 | inactive | –
63 | c1cnc2c(c1)ccc1cccnc12 | – | 6.68 µM (active) and 6 µM (active)
64 | O=C(c1cc(O)c(O)c(O)c1)c1ccc(O)c(O)c1O | – | 100 µM (active)
65 | FC(F)(F)N1C(F)(F)C(F)(F)OC(F)(F)C1(F)F | inactive | –
66 | CCCCCCOC(=O)c1ccc(O)cc1 | – | 52.2 µM (active)
67 | NNc1nc(-c2ccc([N+](=O)[O-])cc2)cs1 | inactive | –
68 | C[N+](C)(CCCNS(=O)(=O)CCC(F)(F)C(F)(F)C(F)(F)C(F)(F)C(F)(F)C(F)(F)F)CC(=O)[O-] | inactive | –
69 | O=P(O)(O)CCC(F)(F)C(F)(F)C(F)(F)C(F)(F)C(F)(F)C(F)(F)C(F)(F)C(F)(F)F | inactive | –
70 | O=C(NCc1ncc(C(F)(F)F)cc1Cl)c1c(Cl)cccc1Cl | inactive | –
71 | CCCCN(C)C | inactive | –
